A word on the inhibition: it is the change of the read-out against control, counted positive when it falls.

In all, about 340,000 compounds went through this assay and about 1,700 (0.5%) were called active. The sample as a whole holds a higher share of actives than the screen did. Values without a mark were called inactive. Rule as the data show it: active = inhibition above about 36%; inactive = the rest.

Among the data in PubChem BioAssay AID504803 (The Scripps Research Institute Molecular Screening Center, 2011) are inhibition values, retold here.

In this assay the target is Serine protease HTRA1 (Homo sapiens) (UniProt Q92743). As to the kind of experiment: HTRA1 serine protease inhibitors, primary screen, biochemical, fluorescence polarization, HTS (AID 504803).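 Also: 0% = enzyme with DMSO and 100% = wells lacking enzyme.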 The conditions noted are these: recombinant HTRA1, FP-rhodamine activity-based probe, at 5.96 µM, hits give high values. For orientation: Fluorescence polarisation rises when a labelled molecule tumbles more slowly, as on binding a larger partner.
Sequence of Serine protease HTRA1 (Homo sapiens) (Q92743 whole entry, looked up): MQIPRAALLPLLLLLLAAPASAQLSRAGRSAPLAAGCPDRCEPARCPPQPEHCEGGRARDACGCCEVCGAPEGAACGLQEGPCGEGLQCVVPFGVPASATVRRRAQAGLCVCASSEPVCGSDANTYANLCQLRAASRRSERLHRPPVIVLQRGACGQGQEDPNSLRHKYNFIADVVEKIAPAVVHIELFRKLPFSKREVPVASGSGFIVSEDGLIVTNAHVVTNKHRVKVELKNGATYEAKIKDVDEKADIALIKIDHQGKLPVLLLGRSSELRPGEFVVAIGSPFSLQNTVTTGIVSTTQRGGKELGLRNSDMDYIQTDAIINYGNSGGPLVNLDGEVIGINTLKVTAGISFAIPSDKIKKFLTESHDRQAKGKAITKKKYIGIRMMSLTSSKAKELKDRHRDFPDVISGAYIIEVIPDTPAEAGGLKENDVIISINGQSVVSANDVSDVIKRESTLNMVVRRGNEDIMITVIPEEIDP
`O=C(c1cc(S(=O)(=O)N2CCOCC2)ccc1Cl)N1CCOCC1`: the inhibition was 2.81%.

`O=[N+]([O-])c1cc(Cl)cc(/C=N/NC(=S)Nc2cc(S(=O)(=O)N3CCOCC3)ccc2Cl)c1O`: the inhibition was 45.7% (active).

On to `Fc1ccccc1N=C1Nc2cccc3cccc1c23`, for which the inhibition was -6.03%.

As for `C[C@@H]1CCCCO[C@H](CN(C)Cc2ccccc2)[C@@H](C)CN([C@H](C)CO)C(=O)c2cc(NS(=O)(=O)c3ccc(Cl)cc3)ccc2O1`, the inhibition was -17.9%.

As for `N#Cc1ccsc1NC(=O)CN1CCN(S(=O)(=O)c2cc(Cl)ccc2Cl)CC1`, the inhibition was -36.8%.

`Oc1c(CN2CCN(c3ccc(F)cc3)CC2)cc(Cl)c2cccnc12`: the inhibition is 50.4% (active).

As for `O=C1OCCC1=COCCCCOC=C1CCOC1=O`, the inhibition is -3.04%.

As for `COc1ccc(C(=O)c2oc3ccc(Br)cc3c2NC(C)=O)cc1`, the inhibition was -1.73%.

Take `Cc1ccc(/C=N/NC(=O)c2cc3ccccc3cc2O)o1`: the inhibition was 50.2% (active).

Regarding `COc1cnc(-c2ccccn2)nc1Oc1ccc(C(C)(C)C)cc1`, the inhibition is 56.8% (active).

Consider `CC(C)CCOc1ccc(C(=O)Nc2cc(S(=O)(=O)N3CCOCC3)ccc2N2CCOCC2)cc1`, for which the inhibition was -7.89%.

As to `CC1CCCN(CC(O)COCc2ccccc2)C1` (stereo not given), the inhibition is 1.82%.

`CC(C)C1N=C2c3ccccc3N=C(SCC(=O)c3ccc(O)c(O)c3)N2C1=O` (stereo not given): the inhibition is 59.3% (active).

Take `C[C@H]1Cn2cnc(C(=O)N[C@H](C)c3ccccc3)c2C(=O)N1`: the inhibition was 6.34%.

For the molecule `CCOC(=O)C1CCN(C(=O)c2ccc3c(=O)n4nc(Nc5ccccc5CC)sc4nc3c2)CC1`, the inhibition is -34.2%.

Consider `CCc1ccc2c(c1)C1(NN=C(c3ccccc3)S1)C(=O)N2` (stereo not given), for which the inhibition is 60.5% (active).

Consider `CC(CC(=O)N1CCN(c2ccccc2)CC1)c1ccccc1` (stereo not given), for which the inhibition is -0.5%.

Turning to `CCN(CC)c1ccc(/C=N/Nc2nc(C)cc(C)n2)c(O)c1`, the inhibition is 63.8% (active).

Regarding `CCOC(=O)NNc1cc(C(F)(F)F)ccn1`, the inhibition is -0.2%.

As for `COc1ccc2nc(-c3ccccn3)ccc2c1`, the inhibition was 4.04%.

Regarding `C[C@@H]1CN([C@@H](C)CO)S(=O)(=O)c2ccc(-c3ccc(C(=O)N(C)C)cc3)cc2O[C@@H]1CN(C)Cc1ccccc1C(=O)O`, the inhibition was -0.74%.

`CC(OC(=O)c1ccc(NC(=O)CC#N)cc1)C(=O)Nc1ccc(S(=O)(=O)N2CCCC2)cc1` (stereo not given): the inhibition was -20%.

Turning to `COc1ccc(Cl)cc1S(=O)(=O)N1CCN(CC(=O)C(C)(C)C)CC1`, the inhibition was 4.3%.

With `C=CCOc1ccccc1CNn1c(C)n[nH]c1=S`, the inhibition was 3.58%.

For `NC(=O)CSC1=Nc2ccccc2C2=NC(CCC(=O)NCc3ccc(F)cc3)C(=O)N12` (stereo not given), the inhibition was 1.09%.

As to `Oc1ccc(N=Cc2sc3ccccc3c2Cl)cc1`, the inhibition was 65.8% (active).

With `Nc1cc(C(=O)N2CCN(c3ccccc3Cl)CC2)ccc1N1CC2CC(C1)c1cccc(=O)n1C2` (stereo not given), the inhibition was 2.36%.

For `Cc1cc(Cl)ccc1C(=O)C1CCCN(C(=O)c2ccc3c(c2)OCO3)C1` (stereo not given), the inhibition was -4.58%.

Regarding `CCOc1ccc(/C=N/NC(=O)CSc2ccccn2)cc1O`, the inhibition was 9.01%.

In the case of `O=C(NN=Cc1ccccc1O)NN=Cc1ccccc1O`, the inhibition was 25.9%.

`Cc1ccn(CC(=O)NC2CCCN(Cc3ccccc3F)C2)n1` (stereo not given): the inhibition was 0.25%.

On to `O=C(Cc1ccc(Cl)cc1)NC(=S)Nc1ccccc1O`, for which the inhibition was -31.1%.

Turning to `C[C@H]1CN([C@@H](C)CO)C(=O)CCCn2cc(nn2)CO[C@@H]1CN(C)S(=O)(=O)c1ccc(-n2cccn2)cc1`, the inhibition was -3.1%.

With `CC(C)/C=N/NC(=O)c1cc(Br)ccc1O`, the inhibition was 6.13%.

For `CSc1ncnc2c1ncn2CCCNCc1cccs1`, the inhibition is 3.07%.

For the molecule `CC(=O)c1ccc(N2CCN(C(=O)CCc3ccccc3)CC2)cc1`, the inhibition was 2.82%.

Consider `COc1cccc2cc(-c3cc(=O)oc4cc(C)c(O)cc34)oc12`, for which the inhibition was -8.58%.

As for `COc1cc(O)c2c(=O)c3c(O)c(O)ccc3oc2c1OC`, the inhibition was 53.9% (active).

As to `COc1ccc(-c2ccc(CN3C(CC(C)C)C(=O)N(Cc4cn(CC5CCCCC5)nn4)CCS3(=O)=O)cc2)cc1` (stereo not given), the inhibition was -45.1%.

Regarding `CNC(=S)NNC(=O)c1cccn(Cc2ccccc2)c1=O`, the inhibition was 3.18%.

On to `O=C(N/N=C/c1sc(N2CCCCC2)nc1-c1cccs1)c1cccnc1`, for which the inhibition was 40.5% (active).

As for `CCc1cccc(CC)c1N1C(=O)CC(Sc2ccccc2N)C1=O` (stereo not given), the inhibition is 2.44%.

Turning to `CCOC(=O)C=Cc1ccc(C(=O)OCC)[nH]1`, the inhibition was 0.68%.

For the molecule `CCCCN1C[C@H](c2ccc(Br)cc2)[C@@H](CC(=O)Nc2ccc(Br)cc2)C1=O`, the inhibition is -22.8%.

Take `COc1ccc(NC(=O)c2cc(=O)[nH]c3ccccc23)cc1S(=O)(=O)N1CCOCC1`: the inhibition is -7.81%.

`COCC1CCCCN1C(=O)c1cc(COc2ccc(C)c(C)c2)on1` (stereo not given): the inhibition was -4.09%.

In the case of `CC1=C(C(=O)N2CCOCC2)CC(CC(=O)NCc2cccc3ccccc23)C(=O)N1CCC1=CCCCC1` (stereo not given), the inhibition was -3.43%.

Regarding `CCN1CCCC1CNC(=O)c1ccc2c(c1)NC(=O)/C(=C\c1ccccc1F)S2` (stereo not given), the inhibition was -43.1%.

On to `C[C@@H]1CN([C@@H](C)CO)C(=O)c2cc(Br)cnc2O[C@H]1CN(C)Cc1ccc(-c2ccccc2)cc1`, for which the inhibition is -13.1%.

On to `O=C(CSC1=Nc2ccccc2C2=NC(c3ccccc3)C(=O)N12)NCC1CCCO1` (stereo not given), for which the inhibition was 5.98%.

Take `N#Cc1ccc(OCC(=O)Nc2nc(-c3ccccn3)cs2)cc1`: the inhibition was 19.1%.

In the case of `CC(=O)N1CCN(c2ccc(NCc3ccc(C(C)C)cc3)cc2)CC1`, the inhibition was 59.2% (active).

In the case of `CN(c1ccccc1)S(=O)(=O)c1ccc(C(=O)NCc2cccnc2)cc1`, the inhibition is 2.31%.

Take `N#C/C(=C\c1ccc(O)c(O)c1)C(=O)NCc1ccccc1`: the inhibition was 59.1% (active).

`CCN(CC)S(=O)(=O)c1ccc(N2CCOCC2)c(NC(=O)C2COc3ccccc3O2)c1` (stereo not given): the inhibition is -9.82%.

For `Cc1cc2cc3n(c2nn1)N=C(Cl)CC3`, the inhibition was 3.25%.

With `COc1ccccc1-c1nc(C(F)(F)F)c(OC)o1`, the inhibition is -5.12%.

Turning to `O=C(NCCN1CCOCC1)c1ccc2c(c1)N(Cc1cccc(Cl)c1)C(=O)c1ccccc1S2(=O)=O`, the inhibition is -8.45%.

Regarding `C[C@H]1CN([C@@H](C)CO)S(=O)(=O)c2ccc(-c3cccc(F)c3)cc2O[C@@H]1CN(C)C`, the inhibition is 0.65%.

With `COc1cc(C)c(CN2CCN(C(=O)CCC(=O)c3ccc(C)s3)CC2)cc1OC`, the inhibition is 6.95%.

As to `NC(=S)NN=Cc1ccc(OC(=O)COc2cc(Cl)c(Cl)cc2Cl)cn1`, the inhibition is -2.79%.

With `COc1cccc2c1C(=O)c1c(O)c3c(c(O)c1C2=O)CC(O)(C(C)=NNC(=O)c1ccc(Cl)c(Cl)c1)CC3OC1CC(N)C(O)C(C)O1` (stereo not given), the inhibition is 70.5% (active).

As for `Cc1ccc(Nc2ccccc2N)cc1`, the inhibition was 47.8% (active).

Turning to `Cc1cc(-c2csc(N)n2)c(C)n1-c1ccccc1`, the inhibition was 52.5% (active).

As for `COc1cc(C=NC2CCCCC2)ccc1O`, the inhibition is 0.85%.

Turning to `Cc1ccc(-c2ccc(CN3C(C)C(=O)N(Cc4cn(CCC5OCCCO5)nn4)CCS3(=O)=O)cc2)cc1` (stereo not given), the inhibition was -6.77%.

Turning to `O=C(OCc1ccccc1)N1CCC2CC1c1cc(N3CCN(S(=O)(=O)c4cc(Cl)cc(Cl)c4)CC3)ccc12` (stereo not given), the inhibition is -4.06%.

As for `O=[N+]([O-])c1ccc(C(S(=O)(=O)Cc2ccccc2)S(=O)(=O)Cc2ccccc2)cc1`, the inhibition was -1.31%.

As to `CCN(CC)C(=O)C1=C(C)N(Cc2ccc(C(C)(C)C)cc2)C(=O)C(CC(=O)NCc2cccc3ccccc23)C1` (stereo not given), the inhibition was -39.3%.

For the molecule `CC(OC(=O)c1cccnc1Cl)C(=O)NC1CCCCC1` (stereo not given), the inhibition was 2.76%.

Take `c1ccc(Cn2nnc3c(NCC4CC4)ncnc32)cc1`: the inhibition was -4.95%.

On to `S=C(NCc1ccco1)NCc1ccccc1Cl`, for which the inhibition is -12.8%.

Turning to `Cc1nc2ccccc2nc1CC(O)(c1ccccc1)c1ccccc1`, the inhibition is -14.1%.

As for `O=C(OCc1cn([C@H]2C[C@H](c3ccccc3)N(C(=O)c3cccs3)C[C@@H]2O)nn1)c1ccccc1`, the inhibition was -11.7%.

For `CCCc1c(C)nc2scc(-c3ccc(Cl)cc3)n2c1=O`, the inhibition was 0.07%.

Regarding `Oc1ccc(-c2nc3ccccc3nc2-c2ccc(O)cc2O)c(O)c1`, the inhibition was -7.06%.

As to `CCOC(=O)C(=Cc1ccccc1)C(=O)c1ccccc1`, the inhibition is -10%.

Consider `Oc1ccc2ccccc2c1N=Nc1nccs1`, for which the inhibition was 44.7% (active).

Take `O=C(C1CCCO1)N1CCN(C(=O)C23CC4CC(CC(C4)C2)C3)CC1` (stereo not given): the inhibition is 9.09%.

For `CN1OC[C@@H]2CN[C@H](c3ccc(-c4ccccc4)cc3)C[C@@H]21`, the inhibition was -1.81%.

Turning to `COCCn1c(SCC(=O)Nc2ccc(F)cc2F)nc2c(c1=O)SCC2`, the inhibition is -1.19%.

On to `C[C@@H]1CN([C@H](C)CO)C(=O)CCCn2nncc2CO[C@@H]1CN(C)S(=O)(=O)c1cccc(C#N)c1`, for which the inhibition was 4.09%.

Turning to `COc1ccc(-c2cc(C(=O)N/N=C/c3cccnc3)c3ccccc3n2)c(OC)c1`, the inhibition is -18%.

Consider `Cc1cc(=O)oc2cc(OCC(=O)N3CCN(c4ccc(F)cc4)CC3)c(Cl)cc12`, for which the inhibition was 4.27%.

Consider `Cc1cc(/C=N/Nc2ccc([N+](=O)[O-])cn2)c(C)n1-c1cccc(C(=O)O)c1`, for which the inhibition was 40.5% (active).

On to `Cc1ccc(NC(=O)COc2ccc(/C=N\NC(=O)c3cccnc3)cc2)cc1C`, for which the inhibition is -7.41%.

Take `O=C(NN=Cc1ccc2c(c1)CCC2)c1ccccc1O`: the inhibition is -0.46%.

With `C[C@@H]1CN([C@H](C)CO)C(=O)CCCn2nncc2CO[C@@H]1CN(C)C(=O)OCc1ccccc1`, the inhibition was -3.03%.

With `CCC(C)Cn1c(O)cc2nn(-c3nc4ccccc4s3)c(=O)c-2c1C` (stereo not given), the inhibition was 61.1% (active).

Consider `COc1ccc(-c2ccc3[nH]c4c(c3c2)CCN2C[C@H]3[C@H](C)ON(C)[C@H]3C[C@@H]42)cc1`, for which the inhibition is 6.55%.
